Rows were chosen to be rich in hits. Some 10% of all compounds tested hit in one or more screens of this group.
RORg inh: ROR gamma (mouse) transcription inhibition. AID 2551. 310,000 tested, 5.4% active. Potency, µM (series often up to 53.6 µM), for the others: at the top dose activity change, negative = inhibition, actives largely listed as inhibitors. P51450. Drosophila S2 Gal4-RORgamma UAS-luciferase reporter, 20 h; also: % is scaled to controls: 0 for no effect and ±100 for the full control effect; nearly all actives have a fitted effect of over 60% in size
Target sequence (P51450 whole entry, looked up, the tested form may be a part): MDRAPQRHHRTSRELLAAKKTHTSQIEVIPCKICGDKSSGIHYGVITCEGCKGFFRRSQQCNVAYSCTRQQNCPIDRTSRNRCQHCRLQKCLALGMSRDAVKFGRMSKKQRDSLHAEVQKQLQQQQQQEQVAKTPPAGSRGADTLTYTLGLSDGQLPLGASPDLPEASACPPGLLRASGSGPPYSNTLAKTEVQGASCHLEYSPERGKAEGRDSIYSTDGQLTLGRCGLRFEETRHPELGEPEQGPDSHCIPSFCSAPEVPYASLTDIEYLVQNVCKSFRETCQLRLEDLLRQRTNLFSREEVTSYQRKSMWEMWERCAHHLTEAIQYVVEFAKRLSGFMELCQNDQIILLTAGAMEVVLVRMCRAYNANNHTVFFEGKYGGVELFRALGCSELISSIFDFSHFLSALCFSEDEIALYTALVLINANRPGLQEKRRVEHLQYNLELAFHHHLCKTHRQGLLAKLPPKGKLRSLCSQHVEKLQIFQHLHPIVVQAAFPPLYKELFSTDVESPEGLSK
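Stably transfected Drosophila Schneider cells are the test system, with ROR gamma fused to Gal4 and luciferase under UAS control; luminescence is read after 20 hr of 700 uM copper sulfate induction at ambient temperature.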
MCF10A rerep: inducers of DNA re-replication in MCF 10A breast cells. MCF 10A DNA re-replication, Hoechst nuclear intensity, 48 h. AID 624296. 350,000 tested, 2.9% active. Potency, µM (highest dose often 46.1 µM), inactives show top-dose activity, positive = re-replication, usual class: activators; also: % of control where 0% means no effect; nearly all actives have a fitted effect of over 50% in size
SW480 rerep: induces DNA re-replication in SW480 colon adenocarcinoma cells; SW480 DNA re-replication, Hoechst DNA content imaging, 48 h; Potency, µM (doses to about 46.1 µM), for inactives: top-dose re-replication activation, most hits filed as activators; 340,000 tested, 1.8% active; AID 624297; also: % of control where 0% means no effect; nearly all actives have a fitted effect of over 55% in size
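First, 250 cells per well were seeded. Next, compound or vehicle (23 nL) was pinned in, plates sat 48 hr at 37 C. Finally Hoechst was added for 40 min before fluorescence scanning.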
VP16 counter: Gal4-VP16 reporter inhibition counter-screen. 310,000 tested, 3.5% active. AID 2546. Potency, µM (top dose mostly 53.6 µM), for the others: top-dose activity, negative = inhibition, hits mostly inhibitors. Drosophila S2 Gal4-VP16 UAS-luciferase, luminescence, 20 h;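 also: Gal4-VP16 expression switched on by copper sulfate through the metallothionein promoter; % is scaled to controls: 0 for no effect and ±100 for the full control effect; nearly all actives have a fitted effect of over 50% in size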
ELG1 repair inh: blocks ELG1-dependent DNA repair in HEK293T cells; HEK293T ELG1-luciferase reporter, luminescence, 16 h; DNA damage induced by 5-fluorouridine; Potency, µM (highest dose often 46.1 µM), without a hit: at the top dose activity change, negative = inhibition, usual class: inhibitors; 330,000 tested, 2.3% active; AID 504467; also: % is scaled to controls: 0 for no effect and ±100 for the full control effect; nearly all actives have a fitted effect of over 55% in size
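Reporter activity after DNA damage by 5-fluorouridine is monitored. Compound-treated cells incubate 16 hr at 37 °C, then ONE-Glo is added for 30 min before luminescence reading.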
Active calls of the source: *; ? = inconclusive; · = not tested or not shown; [ ] = another dose, or the depositor's remark. Calls follow the shape of the dose curve; as a rule, active = well fitted curve in the direction sought with a large enough effect; inconclusive = small, poorly fitted or top-dose-only effect, or another doubt; inactive = no such curve, though single readings can be large; an effect the other way counts as inactive or inconclusive. Potency is read from the fitted curve at half-maximal effect.

SMILES	RORg inh	MCF10A rerep	SW480 rerep	VP16 counter	ELG1 repair inh
CCNc1ncc2nc(-c3ccc(Cl)cc3)c(=O)n(Cc3ccc(F)cc3)c2n1	-9%	·	·	4%	·
Cc1cc(-c2csc3nc[nH]c(=S)c23)cc(C)c1C	0.32µM*	?	?	0.56µM*	-6%
Cc1ccc(-c2nnc(-c3ccc4ccccc4c3)o2)cc1	·	6.5µM*	?	·	·
Cc1ccc(-n2c(C)cc(/C=N/NC(=O)Cn3c4ccccc4c(=O)c4ccccc43)c2C)cc1	-33%	15µM*	12µM*	2%	-19%
CC(C)CN(C(=O)COC(=O)COc1ccc2ccccc2c1)c1c(N)n(Cc2ccccc2)c(=O)[nH]c1=O	·	?	8%	·	-27%
COC(=O)C1C=CC(OC2OC(COC(C)=O)C(OC(C)=O)C(OC(C)=O)C2OC(C)=O)n2c(=O)n(-c3ccccc3)c(=O)n21 (stereo unspecified)	·	1.6µM*	?	·	·
O=C(CNc1cccc(S(=O)(=O)N2CCCC2)c1)Nc1cccc(C(F)(F)F)c1	·	2%	-2%	·	9.2µM*
Clc1c(-c2ccccc2)nc2ccccn12	-34%	1%	-2%	13%	?
COc1ccccc1-c1nc2n(n1)C(c1ccccc1Cl)C(C(N)=O)=C(C)N2 (stereo unspecified)	-22%	1%	-2%	-2%	?
CC(OC(=O)/C=C/c1ccc(Br)cc1)C(=O)N1CCOCC1 (stereo unspecified)	·	5%	6%	·	6%
CC(C)(CNC(=O)c1ccc(Br)o1)CNC(=O)c1ccc(Br)o1	·	0%	2%	·	-9%
CC(C)C(=O)N1CCN(c2ccc(NC(=O)c3ccc4c(c3)OCCO4)cc2Cl)CC1	32%	18µM*	6%	1%	5.8µM*
C/C(=N\NC(=S)NCc1ccccc1)c1ccc2ccccc2c1OC(F)F	2.2µM*	?	-33%	2.2µM*	?
Cn1c(-c2ccccc2)c(C(=O)CCl)c2ccccc21	7.1µM*	?	?	?	?
Cc1ccc2c(=O)cc(C(=O)NCCc3ccc(S(N)(=O)=O)cc3)oc2c1	36%	-7%	-6%	-12%	9.2µM*
C=CCn1c(-c2ccoc2)n[nH]c1=S	11µM*	-3%	-8%	18µM*	-4%
Cc1ccc(N2C(=O)C3C4C=CC(CNC(=S)N5CCN(c6ccccc6)CC5)(O4)C3C2=O)cc1 (stereo unspecified)	10µM*	?	81%	?	5%
CCOC(=O)CSc1nc2cc3c(cc2cc1C)OCO3	4%	2%	-88%	2%	4%
CCn1c(C)nc2cc(S(=O)(=O)N3CCCCC3)ccc21	18%	5%	-3%	?	18µM*
O=C(Nc1ccc(N2CCOCC2)c(Cl)c1)c1ccccc1Cl	-9%	-44%	1%	-2%	?
CCc1nnc(NC(=O)COC(=O)c2cc(OC)cc(OC)c2)s1	·	-2%	-2%	·	-1%
COc1ccccc1/C=C/C(=O)c1cc(Br)ccc1OC(=O)c1ccco1	·	10µM*	?	·	·
O=C(NCc1ccco1)/C(=C/c1ccc(C(F)(F)F)cc1)c1nc2ccccc2[nH]1	-3%	21µM*	21µM*	-6%	?
COc1ccc(/C=C/c2nnc(NC(=O)CSc3ccc(C)cc3)s2)cc1	?	8.2µM*	?	?	12%
O=C(Nc1ccc(NC(=O)c2ccco2)cc1)c1ccc2c(c1)OCO2	22µM*	?	2%	?	0%
SMILES	RORg inh	MCF10A rerep	SW480 rerep	VP16 counter	ELG1 repair inh
COc1cc(-c2nnc3n(CCc4ccccc4)c(=O)c4ccccc4n23)cc(OC)c1OC	-4%	?	5%	-16%	21µM*
O=C(CCl)NCCN1C(=O)S/C(=C\c2cccnc2)C1=O	?	?	?	?	-26%
S=c1[nH]nc(-c2ccco2)n1/N=C/c1cccc(Cl)c1	14µM*	8%	-6%	-16%	23%
COC(=O)c1cc2c(ccn2-c2ccc(F)cc2)n1CC(=O)N1CCN(C(=O)c2ccco2)CC1	1%	-4%	-8%	-4%	16µM*
CCS(=O)(=O)NCC(c1ccco1)N1CCN(c2ccccc2F)CC1 (stereo unspecified)	-4%	-3%	0%	-1%	-3%
Cc1ccsc1/C=N/n1c(-c2ccco2)n[nH]c1=S	-71%	-185%[0.0737 µM]	5%	-23%	4%
Clc1ccccc1COc1ccccc1-c1nnco1	11µM*	2%	-2%	?	-5%
O=C(NC1CCCCC1)C(c1cccnc1)N(C(=O)CCl)c1ccccc1Cl (stereo unspecified)	?	6%	?	0%	?
CC(=O)Nc1ccc(Nc2nnc(-c3ccc(C)c(S(N)(=O)=O)c3)c3ccccc23)cc1	0%	-21%	-6%	3%	-6%
O=C(CCCCCNC(=S)Nc1ccccc1)C[N+](=O)[O-]	?	-2%	4%	-11%	-11%
Cc1cc(-c2ccccc2)nc(N/N=C/c2ccco2)n1	8.9µM*	-3%	8%	?	1%
CC(C)=CCNc1ncnc2c1c(C#N)cn2C1OC(CO)C(O)C1O (stereo unspecified)	·	15µM*	?	·	·
COc1ccc(C(=O)c2ccc(N3CCN(C(=O)c4ccc(F)cc4)CC3)c(F)c2)cc1Br	3%	?	0%[9.22 µM]	-12%	21µM*
CC1=C(C(N)=O)C(c2cccs2)NC(=O)N1 (stereo unspecified)	-3%	3%	5%	3%	8%
Cc1ccc(Cl)cc1N1CCN(C(=O)C2CCN(S(=O)(=O)c3cccnc3)CC2)CC1	24%	11%	6%	?	0%
CC(C)c1ccc2nc(SCC(=O)NCC3CCCO3)c(C#N)cc2c1 (stereo unspecified)	-12%	-12%	-23%	-3%	?
CCCCN(C(=O)c1cc(S(=O)(=O)N2CCCCC2)ccc1Cl)c1c(N)n(CC(C)C)c(=O)[nH]c1=O	·	5%	3%	·	·
O=C(C1CCCN(c2ncnc3c2nc2n3CCCCC2)C1)N1CCN(c2ccccc2)CC1 (stereo unspecified)	18%	-10%	2%	-13%	?
CCOC(=O)N1CCC(NC(=O)CS(=O)(=O)Cc2nc(-c3cccc(Cl)c3)oc2C)CC1	38%	10%	?	-11%	15µM*
CC(C)c1ccc(/C=N/NC(=O)c2ccccc2Cl)cc1	?	5.8µM*	13µM*	-2%	?
O=C(Nc1ccccc1)c1cc([N+](=O)[O-])ccc1Cl	5%	2%	-10%	1%	5%
O=C(NNc1cc(N2CCCC2)nc(N2CCCC2)n1)c1ccc([N+](=O)[O-])cc1	1.4µM*	0%	-3%	3.2µM*	?
CC(C)CN(C(=O)COC(=O)Cc1c[nH]c2ccccc12)c1c(N)n(Cc2ccccc2)c(=O)[nH]c1=O	·	2%	9%	·	-1%

Screens as filed in PubChem.
